# Assay results: PubChem BioAssay AID504843 (Broad Institute, 2011)
# Screen size: about 1,200 compounds; about 360 (30%) were called active. No rule for the calls is given here. The list is a sample of the results. Measured potencies and affinities stand elsewhere.
# Assay: bacterial growth inhibition, dose response, counter-screen, BacTiter-Glo luminescence, cherry-picked samples (AID 504843);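 also: 0% = median of sample compound wells and -100% = antibiotic control wells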
# Conditions: BacTiter-Glo ATP luminescence; series mostly up to 15 µM; activity change, negative = inhibition: at the top concentration
row,Compound,"activity change, negative = inhibition"
1,COc1ccc(C(=O)Nc2c3c(nn2-c2ccc(Cl)cc2)CS(=O)(=O)C3)cc1,8.38% (inactive)
2,c1ccc(Nc2nc(Nc3ccccc3)nc(N3CCNCC3)n2)cc1,0.935% (inactive)
3,Cc1ccc(Nc2nnns2)cc1C,-4.06% (inactive)
4,Cc1cc(=O)oc2cc(O)cc(O)c12,19.5% (inactive)
5,O=C(Nc1nnc(S(=O)(=O)N2CCCCCC2)s1)c1ccccc1Br,17.1% (inactive)
6,CSc1ccccc1OCc1cc(C(=O)N(C)Cc2c(C)n[nH]c2C)no1,5.09% (inactive)
7,CCc1ccc2c(CSc3nnnn3C)cc(=O)oc2c1,7.57% (inactive)
8,Cc1ncc(CN2CCN(CCC(C)C)C(CCO)C2)s1 (stereo not given),-4.86% (inactive)
9,CC(=O)C1C(c2ccc(Cl)cc2)NC(=O)NC1(O)C(F)(F)F (stereo not given),-4.75% (inactive)
10,Cc1cc(=O)[nH]c(Sc2c(-c3ccccc3)c3ccccc3[nH]c2=O)n1,16.9% (inactive)
11,Cc1cc(C)n(CCC(=O)N/N=C/c2c(O)ccc3ccccc23)n1,20% (inactive)
12,COC(=O)[C@H]1[C@H]2C[C@H]3c4[nH]c5ccccc5c4CCN3C[C@@H]2CC[C@@H]1O,-8.06% (inactive)
13,CCC(=O)NC(c1ccccc1Cl)c1c(O)ccc2ccccc12 (stereo not given),-3.81% (inactive)
14,Cc1ccsc1C1C(C#N)=C(N)OC2=C1C(=O)CC(C)C2 (stereo not given),-0.951% (inactive)
15,COc1cccc(C2CC(c3c(-c4ccccc4)c4cc(Cl)ccc4[nH]c3=O)=NN2S(C)(=O)=O)c1OC (stereo not given),7.14% (inactive)
16,CCn1c(SCC(=O)Nc2ccc(F)cc2)nnc1-c1cnccn1,9.67% (inactive)
17,CNC1=CC(=O)CC(c2ccccc2)C1 (stereo not given),-15.1% (inactive)
18,COc1ccc(OCc2nnc3n2N=C(c2ccccc2)C(CC(=O)O)S3)cc1 (stereo not given),14.5% (inactive)
19,Cn1cccc1CNCC(O)c1ccccc1 (stereo not given),-0.635% (inactive)
20,CN(C)S(=O)(=O)c1cccc(NC(=O)C2CCN(S(=O)(=O)c3cccs3)CC2)c1,12.5% (inactive)
21,Cn1c(SCC(=O)NCc2cccs2)nnc1-c1ccc(S(=O)(=O)N2CCCC2)cc1,11% (inactive)
22,CCCCn1c(N)c(N(CC)C(=O)c2ccc(Cl)c(Cl)c2)c(=O)[nH]c1=O,8.09% (inactive)
23,CCCCCN(C(=O)CCC(=O)OCC(=O)N(C)Cc1ccc(C)cc1)c1c(N)n(CCCC)c(=O)[nH]c1=O,-1.92% (inactive)
24,CC1(C)CC(NC(=O)c2ccc(-c3ccc([N+](=O)[O-])cc3)o2)CC(C)(C)N1,-7.62% (inactive)
25,CC(O)(CC(=O)CC(=O)c1ccccc1)c1ccccc1 (stereo not given),-0.437% (inactive)
26,COc1ccc(C2CC(=O)c3cnc(NC(=O)c4ccccc4)nc3C2)c(OC)c1 (stereo not given),-3.54% (inactive)
27,S=c1[nH]nc(-c2cccnc2)n1C1CCCCC1,6.26% (inactive)

row,Compound,"activity change, negative = inhibition"
1,COCc1cc(=O)[nH]c2cc(NC(=O)C(F)(F)F)c(C)cc12,13.1% (inactive)
2,CCOc1ccccc1C1C(C(N)=O)=C(C)Nc2nc(-c3ccccc3Cl)nn21 (stereo not given),9.98% (inactive)
3,COc1ccc(C2C(C#N)=C(N)Oc3c2sc2nc(C)cc(C)c32)cc1 (stereo not given),17.4% (inactive)
4,Cc1cc(-n2c(C)cc(C(=O)COc3cccnc3[N+](=O)[O-])c2C)no1,-3.66% (inactive)
5,Cc1ccc2cccc(OCC(=O)N3CCc4ccccc43)c2n1,-10.9% (inactive)
6,CC(C)C[C@H]1C(=O)N2CCC[C@H]2[C@]2(O)O[C@](NC(=O)[C@@H]3C=C4c5cccc6[nH]c(Br)c(c56)CC4N(C)C3)(C(C)C)C(=O)N12 (stereo not given in full),-4.13% (inactive)
7,CCC(C)OC1OC(CO)C(O)C(O)C1NC(C)=O (stereo not given),13.9% (inactive)
8,COc1ccc(S(=O)(=O)N2CCCOC2CNC(=O)C(=O)NCCCN2CCOCC2)cc1 (stereo not given),-0.455% (inactive)
9,CCOC(=O)c1c(NC(=O)CCC(=O)O)sc2c1CC(C)(C)OC2,15.3% (inactive)
10,Cc1ccc(C(=O)N/C(=C\c2ccc(C(C)C)cc2)C(=O)NCCCN2CCOCC2)cc1,-15.5% (inactive)
11,CC(C)OC(=O)c1c(NC(=O)c2ccco2)sc2c1CCCC2,17.8% (inactive)
12,Cc1cc(NC(=O)C2CC2)ccc1NC(=O)c1cccs1,-17.9% (inactive)
13,O=C1OCc2ccc(NC(=O)C3CC3)cc21,1.73% (inactive)
14,COc1ccc(-c2nc(C#N)c(NCC3CCCO3)o2)cc1OC (stereo not given),-1.88% (inactive)
15,CCOC(=O)CSc1cc(CS(C)(=O)=O)nc(-c2ccccn2)n1,7.55% (inactive)
16,CC1CCN(CC[C@H]2CCCN2S(=O)(=O)c2cccc(O)c2)CC1,2.47% (inactive)
17,Cc1ccc(C(=O)c2cnc3ccccc3c2-c2ccccc2)cc1,-8.6% (inactive)
18,CN(C(=O)c1cc2sccc2n1C)C1CCCCC1,12.9% (inactive)
19,CN(C)CCCNC(=O)C(=O)NCC1CCCO1 (stereo not given),-5.29% (inactive)
20,Cc1nn(Cc2ccccc2)c(C)c1NC(=O)c1noc2c1CCc1ccccc1-2,-0.677% (inactive)
21,Cc1ccc(Cn2nc(C)c(NC(=O)c3cc(C)no3)c2C)cc1,7.15% (inactive)
22,O=C(CCCc1ccccc1)Nc1ccc2c(c1)OCCO2,-10% (inactive)
23,O=C(NCCc1ccccc1)c1n[nH]c2ccccc12,6.31% (inactive)
24,Cc1ccc(-n2c3nc(=O)[nH]c(=O)c-3cc3c(C)nn(-c4ccccc4)c32)c(C)c1,8.81% (inactive)
25,N#Cc1cn(CC(=O)N2CCCc3ccccc32)c2ccccc12,9.03% (inactive)
26,CC1CCc2nc(N)c(C#N)c(-c3ccncc3)c2C1 (stereo not given),16.1% (inactive)
27,COc1ccc(-c2ccc(-c3noc(-c4ccccc4OC)n3)c(OC)n2)cc1,11.3% (inactive)

row,Compound,"activity change, negative = inhibition"
1,CC(C)c1cc(C(=O)NCc2ccco2)no1,14.4% (inactive)
2,CCN(CC)S(=O)(=O)c1ccc(S(=O)(=O)Nc2ccc3c(c2)oc2ccccc23)cc1,2.45% (inactive)
3,C/C(=C\C(=O)OCCCCCCCCC(=O)O)C[C@@H]1OC[C@H](C[C@@H]2O[C@H]2[C@@H](C)[C@H](C)O)[C@@H](O)[C@H]1O,0.167% (inactive)
4,COc1ccc(S(=O)(=O)N(C)C)cc1NC(=O)CSc1nnc(-c2cccnc2)o1,6.6% (inactive)
5,CC1=CC(C)(C)N2C(=O)C3(C(C#N)=C(N)OC4=C3C(=O)CCC4)c3c(C)c(C)cc1c32 (stereo not given),5.51% (inactive)
6,CC1(C)CC(=O)C=C(NCCN2CCN(C(=O)Nc3ccccc3)CC2)C1,19.7% (inactive)
7,COCCCN=C(c1ccco1)n1c(=S)nc(-c2ccco2)n(CCCOC)c1=S,6.13% (inactive)
8,CSc1ccccc1NC(=O)CN(C)CC(=O)Nc1ccc(S(=O)(=O)N2CCCC2)cc1,6.77% (inactive)
9,O=C(COc1ccc([N+](=O)[O-])cc1)Nc1cc(S(=O)(=O)N2CCCCC2)ccc1N1CCCCC1,8.82% (inactive)
10,Cc1c(C)c2c(C)nn(-c3ccccc3)c2[nH]c1=O,-4.55% (inactive)
11,CC(C)C(c1nnnn1C1CCCC1)N1CCC(C(N)=O)CC1 (stereo not given),-2.09% (inactive)
12,Cc1ccc(-n2nnnc2-c2cnc3cc4c(cc3c2C)OCO4)cc1,1.35% (inactive)
13,O=C(Cc1ccccc1Cl)c1ccccc1,10% (inactive)
14,O=C(NCc1ccccn1)C1CC(c2ccccc2O)=NO1 (stereo not given),-9.99% (inactive)
15,COc1cc2cc(CN(CCO)S(=O)(=O)c3ccccc3Cl)c(=O)[nH]c2cc1OC,0.781% (inactive)
16,COC(=O)Nc1ccc2c(c1)N(C(=O)CCN1CCOCC1)c1ccccc1S2,-14.7% (inactive)
17,CC(C)(C)OC(=O)N(CCc1ccccc1)Cc1cccc(OCc2cccc(NC(=O)/C=C/c3ccccc3)c2)c1,7.89% (inactive)
18,CCc1ccc(N2CC34C=CC(O3)C(C(=O)OC(C)C)C4C2=O)cc1 (stereo not given),18.4% (inactive)
19,Cc1nnc(SCc2ccccc2CSc2nnc(C)s2)s1,1.42% (inactive)
20,Cc1onc(-c2ccccc2)c1C(=O)NCc1ccc(F)cc1,-6.92% (inactive)
21,Cc1onc(-c2c(F)cccc2Cl)c1C(=O)Nc1sc2c(c1C#N)CCC(C(C)(C)C)C2 (stereo not given),-16.8% (inactive)
22,Cn1c(C(=O)NCc2cccs2)cc2c(=O)n(C)c3ccccc3c21,-14.9% (inactive)
23,CCCOc1ccc(/C(O)=C2/C(=O)C(=O)N(CCN(C)C)C2c2ccc(O)c(OC)c2)cc1 (stereo not given),8.34% (inactive)
24,COC(=O)CSc1ccc(C#N)c(SCC(=O)OC)c1,10.5% (inactive)
25,CCN(CC)C(=O)C1=C(C)NC(=O)NC1c1c(F)cccc1Cl (stereo not given),9.12% (inactive)
26,CCOC(=O)C1=C(C)NC(=S)NC1c1cc(C)sc1C (stereo not given),1.75% (inactive)
27,Nc1ccc2c(c1)-c1ccccc1S(=O)(=O)N2,-7.08% (inactive)

row,Compound,"activity change, negative = inhibition"
1,CCCOc1cccc(C(=O)Nc2ccc(Br)cc2F)c1,13.1% (inactive)
2,CCOC(=O)c1ccccc1-n1nnnc1C,14.4% (inactive)
3,O=C(CNc1ccc(Cl)cc1)c1ccc(Br)cc1,12.4% (inactive)
4,COC(=O)COc1cc2ccccc2cc1C(=O)Nc1ccccc1,11.7% (inactive)
5,O=S(=O)(/N=C(/Nc1ccccc1)c1ccccc1)c1cccs1,14.9% (inactive)
6,CCc1ccc(C(=O)Nc2ccc(S(=O)(=O)Nc3nc(C)cc(C)n3)cc2)o1,-4.41% (inactive)
7,COc1ccc(-c2cc(C(=O)Oc3ccc([N+](=O)[O-])cc3)c3ccccc3n2)cc1,13.5% (inactive)
8,CCO[C@@H]1OC(C(=O)O)=C[C@H](C)[C@H]1CCCO,-6.26% (inactive)
9,O=C(O)C1(C(=O)O)CCC1,-7.92% (inactive)
10,Cc1occc1C(=O)NCc1cccc(CNC(=O)c2ccoc2C)c1,-3.57% (inactive)
11,O=C(Cn1cc(C(F)(F)F)ccc1=O)OCC(=O)c1ccc[nH]1,-0.317% (inactive)
12,COc1ccc(-c2[nH]nc3c2C(c2ccoc2)C(C#N)=C(N)O3)cc1 (stereo not given),10.6% (inactive)
13,COc1ccccc1N1CCN(C(=O)c2cc3c(=O)n4ccccc4nc3s2)CC1,4.25% (inactive)
14,COc1ccccc1C(=O)Nc1ccnn1C1CCN(Cc2cnn(C)c2)CC1,-9.99% (inactive)
15,COc1ccccc1-c1ccc(=O)n(CC(=O)Nc2ccc(C(=O)N3CCCC3)cc2)n1,-8.64% (inactive)
16,N#Cc1ccccc1S(=O)(=O)N1CCN(CC(=O)Nc2ccnn2C2CCCC2)CC1,1.24% (inactive)
17,C=CCOc1ccccc1CN1CCC(n2nccc2NC(=O)C2CC2)CC1,-0.759% (inactive)
18,C[C@H]1CN([C@@H](C)CO)C(=O)c2cccc(NS(=O)(=O)c3ccc(F)cc3)c2O[C@H]1CN(C)Cc1ccc(Cl)c(Cl)c1,21.8% (inactive)
19,CNC(=O)CN(c1ccc(C(C)C)cc1)S(C)(=O)=O,0.765% (inactive)
20,CC1CCN(C(=O)C2(NC(=O)Nc3cccc(F)c3)CCCCC2)CC1,14.5% (inactive)
21,CCOc1ccc(NC(=O)c2cccc(OC(=S)N3CCC(C)CC3)c2)cc1,-6.49% (inactive)
22,Cc1nc2ccc(C(=O)Nc3ccc4nc[nH]c4c3)cc2[nH]1,21.4% (inactive)
23,O=C(N[C@@H](Cc1ccccc1)C(=O)NC1CC1)c1ccc(Cl)cc1,-0.277% (inactive)
24,CN1C(=O)N(C)C2(c3ccccc3)NC(=O)NC12c1ccccc1 (stereo not given),-6.8% (inactive)
